Data reported in PubChem BioAssay (EPA / NIEHS).
Activity calls are given as the source filed them. Rule for the calls: active = hit-call score of the fitted dose curve at least 0.9, where 1 is the maximum; inactive = score below 0.9.

Each compound was assayed on sulfotransferase 2A1 (SULT2A1), SULT2A1 (gene 6822) (assay: LTEA_HepaRG_SULT2A1: Life Technologies and Expression Analysis (LTEA) Assay for sulfotransferase 2A1 (SULT2A1) using HepaRG (AID 2283531)). Conditions: mRNA level, 48 h; actives raise or lower the signal.
Experimental: LTEA_HepaRG is a cell based, multiplexed-readout assay that uses HepaRG, a human liver cell line, with measurements taken at 48 hours after chemical dosing on a 96-well plate.LTEA_HepaRG_SULT2A1 is one of 102 assay component(s) measured in the LTEA HepaRG cell culture assay. It is a marker of NR mediated transport.Data from the assay component LTEA_HepaRG_SULT2A1 was analyzed into 1 endpoint. This assay endpoint, LTEA_HepaRG_SULT2A1, was analyzed with bidirectional fitting relative to DMSO as the negative control and baseline of activity. Using a type of inducible reporter, measures of mRNA induction for gain or loss-of-signal activity can be used to understand regulation of transcription factor activity. To generalize the intended target to other relatable targets, this assay endpoint is annotated to the transferase intended target family, where the subfamily is sulfotransferase.
A total of 1060 chemcials from the ToxCast library were tested in eight-point concentration-response experiments. Cell culture and cytotoxicity assays were conducted at Thermo Fisher Scientific's Custom Services facility (Madison, WI). A single lot of human HepaRG cells (Thermo Fisher Scientific, Frederick, MD) was used for the cell culture experiments. 96-well format collagen type I coated plates of human HepaRG cells were prepared using established methods. Briefly, cryopreserved HepaRG cells were thawed, plated at a density of approximately 100,000 cells/well in HepaRG Thaw, Plate, and General Purpose media (HPRG770, Thermo Fisher Scientific), and incubated for 48 hours. 0.5% DMSO was selected as vehicle control to balance the requisite need of DMSO in HepaRG cultures to maintain differentiation (for example, baseline metabolism, proportions of hepatocytes vs. cholangiocytes), while enabling further hepatic receptor pathway activation (for example, PXR and CAR) in response to chemical exposure. 48 hours after plating, the culture medium was replaced with HepaRG Serum-Free Incudtion Media. Cells were exposed to each test chemical in duplicate and maintained in CO2 incubators for another 48 hours. Chemical plates were thawed to room temperature and 200x concentrations of treatment groups were prepared. 8-point conentration-reponse curves were made with the highest exposure at 100 uM, followed by half-log dilutions, all in 0.5% DMSO. Each test plate contained variouse controls, induction positive controls (1mM phenobarbital), cytotoxicity positive controls ([…] aflatoxin B1), vehicle controls (0.5% DMSO), and total lysis controls (0.5% DMSO). Cell morphology images were taken using an Essen IncuCyte FLR automated microscope, with six 96-well plates imaged in about 24 minutes. Images were captured and exported and JPEG files. Spent culture media was transfered to black-well plates for the LDH assay, and remaining media was sorted at -80 C for later use. Cells were treated with RLT buffer and frozen until shipped for gene expression analysis. Total RNA was isolated from the cell suspension in 75 uL of Buffer RLT (Qiagen, Germantown, MD 20874) by Quintiles/Expression Analysis (Durham, NC) using a custom isolation procedure. Total RNA from each plate well was transferred to a preamplification plate. Fluidigm's 96.96 Dynamic ArrayTM (Fluidigm, Amsterdam, the Netherlands) technology was used for gene expression analyses by quantitative reverse transcription polymerase chain reaction (qRT-PCR, performed by Quintiles/Expression Analysis, Durham, NC)89. Standard TaqManTM Assays (Applied Biosystems/ThermoFisher Scientific, Foster City, CA) were used to assess the expression of 93 genes selected based on their selectivity and sensitivity to important hepatic receptors known to be modulated by environmental chemicals; importance in human hepatocyte functionality; and hepatotoxicity. […]

Compound	outcome
Cc1cc(C)cc(C)c1	inactive
Clc1cccc(Cl)c1Cl	inactive
CCCCCCCCCCCCc1cccc(S(=O)(=O)O)c1	inactive
CN(C)C(=S)S	inactive
O=C(N[C@H]1CN2CCC1CC2)c1ccc2c(c1)OCCO2	inactive
OCCN(CCO)CCO	inactive
N#Cc1cccnc1	inactive
Clc1cccc(Cl)c1	inactive
Oc1cc(Cl)c(Cl)cc1Cl	inactive
COc1ccccc1N	inactive
CC(C)(C)c1ccccc1O	inactive
O=C(O)C1(c2ccc3c(c2)OC[C@H](Cc2ccc(-c4ccccc4)cc2)[C@H]3O)CCCC1	inactive
CC(C)O.CC(C)O.OCCN(CCO)CCO.OCCN(CCO)CCO.[Ti]	inactive
Oc1c(Cl)cc(Cl)cc1Cl	inactive
